This note sets out measurements from PubChem BioAssay.

Molecules are shown by their SMILES. The source made the active and inactive calls.

This experiment can be described thus: resazurin metabolic signal in A549 cells – cell-based, resazurin fluorescence, 24 h, PK04 Diversity Set, profiling panel (AID 1171). Further: test concentration not given here. Particulars: A549 viability, higher = more signal, called active from +8 up or from −8 down.
Take `C=CC[C@@]12N=C(c3ccc(OCCCO)cc3)O[C@@H]1c1ccccc1N(CCS(=O)(=O)c1ccccc1)C2=O`: the z-score is -1.54 (inactive).
Turning to `CN(C)CCCNC(=O)[C@@]1(C)c2ccccc2C(=O)N(Cc2cc(C(F)(F)F)cc(C(F)(F)F)c2)[C@H]1c1ccc(CO)cc1`, the z-score was -0.832 (inactive).
Then `CC(C)NC(=O)[C@@]1(C)c2ccccc2C(=O)N(C(C)C)[C@H]1c1ccc(CO)cc1`, with -0.271 (inactive); and `O=C(N1CCCCC1)[C@@]1(Cc2ccccc2)COC(c2ccc(OCCCO)cc2)=N1`, with 1.68 (inactive).
Then `O=C1C[C@@](C(=O)NCC(F)(F)F)(c2ccc([N+](=O)[O-])cc2)[C@@H](c2ccc(CO)cc2)N1C1CCCCC1`, with 0.423 (inactive); and `O=C1c2ccccc2[C@](Cc2ccccc2I)(C(=O)NCc2ccccc2)[C@H](c2ccc(CO)cc2)N1C1CCCCC1`, with 0.623 (inactive); and `C=CC[C@@]1(C(=O)N2CCCCC2)N=C(c2ccc(OCCCO)cc2)O[C@@H]1c1ccccc1`, with 2.5 (inactive).
Then `C=CCOC(=O)[C@@H]1[C@H]2C(=O)O[C@H](c3ccccc3)[C@H](c3ccccc3)N2[C@H](c2ccc(OCCOC(=O)[C@H]3C[C@H]4C(=O)N[C@@H](CCCC[N+](C)(C)C)C(=O)N4[C@H]3c3ccc(O)cc3)cc2)[C@@]12C(=O)Nc1ccc(I)cc12`, with -0.173 (inactive).
For `C[C@H]1ON(c2ccc(C(=O)OC(C)(C)C)cc2)[C@@H](c2ccc(O)cc2)[C@@H]1C(=O)N1C(=O)OC[C@@H]1c1ccccc1`, the z-score was -0.0657 (inactive).
The result for `Cc1c(NC(=O)/C(C#N)=C/C=C/c2ccccc2[N+](=O)[O-])c(=O)n(-c2ccccc2)n1C` reads -1.43 (inactive); that for `CC(C)(C)OC(=O)CC[C@]1(C(=O)NCCN2CCOCC2)N=C(c2ccc(OCCCO)cc2)O[C@H]1c1ccccc1N=[N+]=[N-]`, -0.201 (inactive); that for `CCOC(=O)[C@H]1C/C=C/C[C@H](C(=O)OCC)C(=O)O[C@H]2[C@@H](OC)O[C@H](CO)[C@@H](OC(=O)Nc3ccc(OC)cc3)[C@@H]2OC1=O`, -1.29 (inactive).
Then `O=C1NC(=O)C2C1C=CC(C(O)c1c(F)cccc1Cl)N2Nc1ccccn1` (centres undefined), with -0.609 (inactive); and `COc1ccc([Si](C)(C)[C@@H]2[C@@H](CCO)O[C@]3(C(=O)N(Cc4cccc(N5C(=O)c6ccccc6Oc6ccccc65)c4)c4ccccc43)[C@H]2C)cc1`, with -1.82 (inactive).
The result for `Cc1ccc(S[C@]2(C(=O)NCc3ccccc3)CC(=O)N(C(C)C)[C@@H]2c2ccc(CO)cc2I)cc1` reads 1.65 (inactive); that for `CC(C)CCC[C@@H](C)[C@H]1CC[C@@]2(C)C3=C(CC[C@]12C)[C@@]1(C)CC[C@H](OC(=O)c2ccc(Br)cc2)C(C)(C)C1CC3` (some centres undefined), -0.255 (inactive).
For `NC(=O)N1C(=O)C2C(C1=O)C1C=C(c3ccc(CO)cc3)C2C(C2CC2)N1Cc1sc2ccccc2c1Cl` (centres undefined), the z-score was -0.207 (inactive).
`C=CCN1C(=O)[C@@]2(O[C@@H](CCn3cc([C@H](O)c4ccccc4)nn3)[C@H]([Si](C)(C)c3ccc(OC)cc3)[C@H]2C)c2ccccc21`: the z-score was -1.76 (inactive).
Then `CC1CC/C=C\[C@H]2OC34C=CCN(CCN5CCOCC5)C(=O)[C@H]3N(CCO)C(=O)[C@@H]4C2C(=O)O1` (some centres undefined), with -0.451 (inactive); and `C=CCOC(=O)[C@H]1[C@@H]2C(=O)O[C@@H](c3ccccc3)[C@@H](c3ccccc3)N2[C@@H](c2ccc(OCCOC(=O)[C@H]3C[C@H]4C(=O)N[C@@H](Cc5ccccc5)C(=O)N4[C@H]3c3ccc(O)cc3)cc2)[C@]12C(=O)Nc1ccc(I)cc12`, with -0.0968 (inactive).
Regarding `COc1ccc(C#Cc2ccc3c(c2)[C@]2(C(=O)N3)[C@H](C(=O)N3CCc4cc(OC)c(OC)cc4C3)[C@H]3C(=O)O[C@H](c4ccccc4)[C@H](c4ccccc4)N3[C@@H]2c2ccc(O)cc2)cc1`, the z-score was -0.297 (inactive).
Then `O=C1O[C@@H](c2ccccc2)[C@@H](c2ccccc2)N2[C@@H](c3ccccc3OCCO)[C@]3(C(=O)Nc4ccccc43)[C@@H](C(=O)NC[C@H](O)c3ccccc3)[C@H]12`, with -1.99 (inactive).
Then `C[C@]1(C(=O)NC2CC2)c2ccccc2C(=O)N(Cc2ccc(OC(F)(F)F)cc2)[C@H]1c1ccc(CO)cc1`, with 0.306 (inactive); and `NC(=O)NCC#Cc1ccc2c(c1)[C@]1(C(=O)N2)[C@H](C(=O)Nc2nc3ccccc3s2)[C@H]2C(=O)O[C@H](c3ccccc3)[C@H](c3ccccc3)N2[C@@H]1c1ccc(O)cc1`, with 1.78 (inactive).
